SMN2 splice up = SMN2 splice variant enhancement | Potency, µM (titrated, usually from 46.1 µM), inactives show at the top dose activity change, positive = activation, most hits filed as activators | AID 1458 | hit rate 2.8% among 210,000 | HEK293 SMN2-luciferase splicing reporter, luminescence, 30-36 h; also: % of control where 0% means no effect; nearly all actives have a fitted effect of over 55% in size
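HEK293 cells carry an SMN2 minigene-luciferase reporter in which exon 7 inclusion puts luciferase in frame. Cells were seeded at 2000 cells/well, attached for 10-12 hours, then exposed to compounds for 30-36 hours at 37C before ONE-Glo luminescence.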
NPC1 prom act = NPC1 promoter activation. Potency, µM (series often up to 9.22 µM), for inactives: at the top dose activation, most hits filed as activators. Huh7 NPC1 promoter luciferase reporter, 24 h. hit rate 2.4% among 320,000; also: % of control where 0% means no effect; nearly all actives have a fitted effect of over 60% in size
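Stable NPC1-promoter luciferase Huh7 line; cpd (DMSO) 24 h, 37 °C, 5% CO2; Amplite luciferase reagent 10 min RT; luminescence readout. qHTS format.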
FLuc counter = counter-screen for miR-21 project: firefly luciferase inhibitors or activators; P08659; purified FLuc, Km substrates, luminescence inhibition; Potency, µM (doses to about 57.5 µM), inactives show at the highest dose activity change, negative = inhibition, hits mostly inhibitors; hit rate 6.9% among 360,000; AID 588342;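 also: plate controls were vehicle for no effect and reference inhibitor for full effect; nearly all actives have a fitted effect of over 55% in size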
Target sequence (P08659 whole entry, looked up): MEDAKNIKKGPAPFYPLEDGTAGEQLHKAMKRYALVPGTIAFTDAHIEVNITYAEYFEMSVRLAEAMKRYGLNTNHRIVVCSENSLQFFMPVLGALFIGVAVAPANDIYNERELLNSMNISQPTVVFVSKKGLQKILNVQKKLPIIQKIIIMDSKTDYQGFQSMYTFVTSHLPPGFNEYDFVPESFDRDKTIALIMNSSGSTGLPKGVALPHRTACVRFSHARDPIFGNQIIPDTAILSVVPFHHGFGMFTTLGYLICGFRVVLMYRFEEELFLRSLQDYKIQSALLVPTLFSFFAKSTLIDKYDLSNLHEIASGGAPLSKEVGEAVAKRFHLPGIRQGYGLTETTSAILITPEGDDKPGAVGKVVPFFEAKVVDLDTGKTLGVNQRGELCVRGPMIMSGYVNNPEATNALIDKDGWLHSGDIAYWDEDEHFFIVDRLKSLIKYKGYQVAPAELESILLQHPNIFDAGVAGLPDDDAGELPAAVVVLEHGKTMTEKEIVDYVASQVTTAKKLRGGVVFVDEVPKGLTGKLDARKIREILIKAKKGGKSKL
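Purified P. pyralis luciferase (10nM final) with 10uM D-luciferin and 10uM ATP (Km levels) in 50mM Tris acetate pH 7.5, 10mM Mg acetate, 0.01% Tween-20, 0.05% BSA; qHTS 6-point titration, ~60 µM downward; luminescence read.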
Rab9 prom act = Rab9 promoter activation. AID 485297. hit rate 2.8% among 320,000. Potency, µM (highest dose often 9.22 µM), without a hit: top-dose activation, negative = inhibition, most hits filed as activators. Huh7 Rab9 promoter-luciferase reporter, luminescence, 24 h; also: % of control where 0% means no effect; nearly all actives have a fitted effect of over 60% in size
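Using Huh7 cells stably transfected with Rab9 promoter–luciferase, compounds were incubated 24 h at 37 °C, 5% CO2; luciferase luminescence was read 10 min after reagent addition.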
ELG1 genotox = genotoxicity induction in ELG1-luciferase HEK293T cells | hit rate 1.3% among 330,000 | AID 504466 | Potency, µM (doses to about 46 µM), inactives show at the top dose activity change, positive = activation, usual class: activators | HEK293T ELG1-luciferase reporter, luminescence, 16 h; also: % of control where 0% means no effect; nearly all actives have a fitted effect of over 60% in size
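Genotoxic stress is detected as increased luminescence from luciferase-tagged ELG1 in HEK293T cells, measured with ONE-Glo after a 16 hr treatment at 37 °C.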
* marks the source's active call; other numbers are inactive results; u = inconclusive; x = no result shown; [ ] = remark or other dose. This is a sample that favours compounds with a hit; in the whole collection about 7.4% have one here. Calls follow the shape of the dose curve; as a rule, active = well fitted curve in the direction sought with a large enough effect; inconclusive = small, poorly fitted or top-dose-only effect, or another doubt; inactive = no such curve, though single readings can be large; an effect the other way counts as inactive or inconclusive. Potency is read from the fitted curve at half-maximal effect.

SMILES	SMN2 splice up	NPC1 prom act	FLuc counter	Rab9 prom act	ELG1 genotox
COc1c(-c2ccc(O)cc2)oc2cc(O)cc(O)c2c1=O	x	-7%	-11%	0%	16%
CS(=O)(=O)Nc1cccc(-c2cncnc2NCc2cccs2)c1	-1%	x	x	x	x
CCCC(C)NC(=O)c1ccc(F)cc1 (stereo not given)	1%	13%	-13%	11%	24%
O=C(N/N=C\c1cc([N+](=O)[O-])ccc1N1CCOCC1)c1ccccn1	-11%	-2%	3%	-5%	10%
CN(C)S(=O)(=O)c1ccc(C(=O)Nc2nc3ccccc3[nH]2)cc1	11µM*	u	u	u	u
CSC(N)=NCCCC(N)C(=O)O (stereo not given)	-3%	x	x	x	x
O=C(Nc1cccc(-c2csc(Nc3ccccc3)n2)c1)c1ccccc1	x	u	1.7µM*	u	-3%
O=C(Nc1nc(-c2cccnc2)cs1)c1ccc([N+](=O)[O-])cc1	x	1%	-16%	-1%	-3%
CC(C)(C)c1cc(OC(=O)c2ccccc2F)ccc1O	x	1%	27µM*	-2%	-1%
Cc1[nH]c(C)c(CN(C)C)c1CN(C)C	0%[9.22 µM]	x	x	x	x
CCOC(=O)c1sc(NC(=O)CSc2ncccn2)nc1C	x	-2%	-11%	3%	-2%
Cc1cc(C)nc(NC(=O)c2cc3ccccc3o2)n1	-5%	15%	-9%	15%	5%
Cc1ccnc(Nc2nc(-c3ccc(O)cc3)cs2)c1	x	2.5µM*	8.5µM*	3.2µM*	u
O=C(CNC(=O)c1cccs1)OCC(=O)c1ccc([N+](=O)[O-])cc1	x	7%	0%	-5%	-3%
CCn1c(C)nc2cc(C(=O)N/N=C/c3ccc(O)c(O)c3O)ccc21	-18%	-2%	13µM*	5%	-17%
Cn1c(SCC(N)=O)nc2c([nH]c3ccccc32)c1=O	x	x	0%	x	x
Cc1nc2ccccc2nc1N/N=C/c1ccc(O)cc1	x	-1%	8.5µM*	25%	u
O=C1N=c2ccccc2=C1c1sc(NS(=O)(=O)Cc2ccccc2)nc1O	x	2%	11µM*	-3%	4%
Cc1cccnc1NC(=O)Cn1nc(-c2ccccc2)oc1=S	3.2µM*	3.2µM*	-7%	1.3µM*	u
Cc1cccc(C(=O)N/N=C/c2ccoc2)c1	x	1%	u	23%	13%
CCCCNC(=O)CCCn1c(=O)c2ccccc2n(CC(=O)Nc2ccccc2OCC)c1=O	-6%	x	2%	x	x
Cc1noc(C)c1COc1ccc(C(=O)Nc2ccccc2)cc1	-23%	7%	2%	-1%	0%
CCCCOc1ccc(/C=C2/Sc3ccccc3C2=O)cc1	16µM*	3%	3.4µM*	28%	8%
Cc1[nH]c2ccccc2c1C1=NNC(=Nc2ccc(F)cc2)SC1	-38%	0%	-5%	-3%	-13%
COc1ccc(-c2cc(C(=O)N3CCCCC3)c3ccccc3n2)cc1	x	16%	5.4µM*	17%	1%
SMILES	SMN2 splice up	NPC1 prom act	FLuc counter	Rab9 prom act	ELG1 genotox
COc1ccc(/C=C/C(=O)c2ccc[nH]2)c(OC)c1OC	u	u	8.5µM*	u	u
CC(=O)c1ccc(OCc2cc(C(=O)N3CCC(c4ccncc4)CC3)no2)cc1	x	-14%	0%	-16%	9%
CCC(CC)C(=O)Nc1ccc(C(=O)OCc2cc(=O)n3nc(C4CC4)sc3n2)cc1	x	x	-11%	x	x
O=C(COc1ccccc1)Nc1ccc(OCc2cc(=O)n3ccsc3n2)cc1	7%	x	0%	x	x
C/C(=N/NC(=O)c1ccc(Br)o1)c1cccs1	x	2.5µM*	17µM*	4µM*	9.2µM*
N#Cc1ccsc1NC(=O)COC(=O)c1cc(Br)ccc1O	x	16%	9.5µM*	u	15%
O=C1COc2ccc(OCc3ccc(F)cc3)cc21	11µM*	1.4µM*	4.3µM*	1.1µM*	u
Cc1nnc2ccc(-c3cccc(NS(=O)(=O)c4cc(F)ccc4F)c3)nn12	x	-13%	0%	1%	2%
Cn1cc(C(=O)N/N=C/c2ccc3c(c2)OCO3)c2ccccc21	x	u	8.5µM*	u	10%
Cc1nn(C(=O)COc2ccccc2)c(C)c1Sc1ccccc1	20%	x	-15%	x	x
COC(=O)[C@]1(C)CCC(c2ccc(C)cc2)=C(CC(=O)O)C1	-18%[9.22 µM]	x	x	x	x
O=C(Nc1ccccc1)Nc1ccc2c(c1)CCC2	x	2.5µM*	2.7µM*	3.5µM*	u
CCCCNC(=O)Cn1ncc2c(C)n(Cc3cccc(Cl)c3)c(C)c2c1=O	16%	x	1%	x	x
CCn1nc(C(=O)OCC(=O)c2cc(C)n(Cc3cccs3)c2C)c2ccccc2c1=O	u	-1%	3µM*	-3%	18µM*
C=CCOc1ccccc1CNc1ccc2c(c1)OCCO2	-29%	u	0.85µM*	u	u
CCOc1ccc(NC(=O)C2CCN(c3nc4ccccc4[nH]3)CC2)cc1	x	x	6%	x	x
O=C(NCc1ccccc1Cl)c1cc2ccccc2o1	4%	x	u	x	x
CCC(C(=O)OC)n1nnc2sc(-c3ccccc3)cc2c1=O (stereo not given)	-1%	x	19µM*	x	x
COc1ccc2c(c1)-c1nc(NC(=O)c3cccs3)sc1CC2	4%	3%	19µM*	20%	-1%
COc1ccc(-c2cc(C(=O)N3CCC3)c3ccccc3n2)cc1OC	x	1%	3%	-2%	3%
CSc1sccc1/C=C(/C#N)C(=O)c1ccco1	x	19%	15µM*	12%	8%
O=S(=O)(c1ccc(Br)cc1)c1nnn2c1nc(Nc1cccc(C(F)(F)F)c1)c1sccc12	x	x	-4%	x	x
NC(=O)c1c(NC(=O)c2ccccc2Cl)sc2c1CCC2	x	u	15µM*	u	u
COc1cc2cnc(C3=CCCCC3)cc2cc1OC	x	x	x	x	3%
CC(=O)Nc1ccc(N/C=C/C(=O)c2ccc(C)o2)cc1	-10%	4µM*	8.5µM*	u	u
SMILES	SMN2 splice up	NPC1 prom act	FLuc counter	Rab9 prom act	ELG1 genotox
COc1ccc(/C=N/Nc2cc(C)nc(N3CCOCC3)n2)c(OC)c1	x	0%	2.4µM*	0%	6%
CCCCN1C(=O)C(NC(=O)c2ccc(C(C)(C)C)cc2)(C(F)(F)F)C(C(=O)OC)=C1C (stereo not given)	-7%	x	-10%	x	x
O=C(Nc1ccc2c(c1)CCC2)c1ncoc1-c1ccccc1F	x	15%	8.5µM*	3%	12%
Cc1cccc(OCC(=O)N2CCN(C(=O)Cc3ccccc3)CC2)c1	-7%	-3%	3%	-2%	-2%
Cc1cc(N2CCC(C(=O)Nc3ccc(Cl)cc3)CC2)n2nc(C)c(-c3ccc(Cl)cc3)c2n1	2%	x	2%	x	x
Cc1nc(Nc2ccccc2)c2nc(-c3ccccc3)n(CCCN3CCCCC3C)c2n1 (stereo not given)	-12%	x	x	x	x
COc1ccc(N2CCN(S(=O)(=O)c3ccc4oc(=O)c5ncn(C)c5c4c3)CC2)cc1	x	x	0%	x	x
CCOc1ccccc1NC(=O)C(C)n1nnc2sc3c(c2c1=O)CCCC3 (stereo not given)	19%	x	2%	x	x

Compound activity: PubChem BioAssay, National Center for Advancing Translational Sciences (NCATS)
